Assay results: PubChem BioAssay (NCATS)
Inconclusive results are not listed. A number with no mark means an inactive call. Activity calls are given as the source filed them. The call rests on the fitted dose curve; in most records, active means well fitted inhibition curve with a large enough effect; inconclusive means small, poorly fitted or top-dose-only effect; inactive means flat fitted curve, though single readings scatter. Where a SMILES comes first, the peptide text is derived from it. [ ]: non-standard residue; d: D form. ξ: configuration not given here. ξPhe(βξ-Me) = CC(c1ccccc1)C(N)C(=O)O; GABA = NCCCC(=O)O

test system: CRL-7250; assay: Cytotoxic Profiling of Annotated Libraries Using Quantitative High-Throughput Screening (AID 1296008); conditions: Five cell lines viability, CellTiter-Glo ATP luminescence, 48-72 h; max response: stronger effect = lower value; further: nearly all actives have a fitted effect of over 60% in size
Summary of the method: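 Cytotoxicity was measured as CellTiter-Glo ATP luminescence, read after 10 min at room temperature. Compound treatment of the cells lasted 48 or 72 hr at 37 degrees Celsius in a qHTS format.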
On the % scale 0 is the no-effect control and ±100 the full control effect; potency means the concentration at half of the fitted maximal effect.

| Structure (SMILES) | outcome | Potency | max response [%] |
| --- | --- | --- | --- |
| CC1CCC2(CO)C(C(=O)O)=CCCC2C1(C)CCc1ccoc1 (stereo not given) | inactive |  |  |
| C=C1C(=O)OC2C1C(O)CC1(C)C(O)CCC(C=O)C21 (stereo not given) | inactive |  |  |
| CCNC(=O)Nc1ccc(-c2nc3c(c(N4CCOC[C@@H]4C)n2)CCN(c2ncccn2)C3)cc1 |  | 259 nM (active) |  |
| O=C(CSc1nc2c(c(=O)n1-c1ccccc1)SCC2)Nc1ccc(-c2ccccc2)cn1 |  | 231 nM (active) |  |
| O=C(O)C(O[C@@H]1O[C@H](CO[C@@H]2O[C@H](CO)[C@@H](O)[C@H](O)[C@H]2O)[C@@H](O)[C@H](O)[C@H]1O)c1ccccc1 (stereo not given in full) |  |  | -5.65 |
| C/C=C1\[C@H](O[C@@H]2O[C@H](CO)[C@@H](O)[C@H](O)[C@H]2O)OC=C2C(=O)OCCc3ccc(O)c(c3)Oc3ccc(cc3)CCOC(=O)C[C@H]21 |  |  | -21.9 |
| O=C(O)c1cc2cccc([N+](=O)[O-])c2[nH]1 |  |  | -12.6 |
| CC1NC(=O)CCCNC(=O)C(Cc2c[nH]c3ccccc23)NC(=O)C(C)NC(=O)C(C(C)C)NC(=O)C(C(C)c2ccccc2)NC(=O)C(C(C)C)NC1=O (stereo not drawn) (cyclo([GABA]AV[ξPhe(βξ-Me)]VAW); configuration not given here) |  |  | -8.98 |
| O=C(O)[C@@H]1C[C@H]2C[C@@H](CCc3nn[nH]n3)CC[C@H]2CN1 |  |  | 0.564 |
| C/C=C/C=C/C(=O)N1CC[C@]23c4ccccc4N[C@H]4N(C)c5cccc6c5[C@@]42CCN([C@H]6C2OC2(C)C)[C@H]13 (stereo not given in full) |  |  | -2.8 |
| C[C@@H]1O[C@@H](O[C@H]2[C@H](OC(=O)[C@]34CCC(C)(C)C[C@H]3C3=CCC5[C@@]6(C)CC[C@H](O[C@@H]7O[C@H](C(=O)O)[C@@H](O)[C@H](O)[C@H]7O[C@@H]7O[C@H](CO)[C@H](O)[C@H](O)[C@H]7O)[C@@](C)(C=O)C6CC[C@@]5(C)[C@]3(C)C[C@H]4O)O[C@H](C)[C@H](O[C@@H]3O[C@H](C)[C@H](O)[C@H](O)[C@H]3O)[C@@H]2O)[C@H](O)[C@H](O)[C@H]1O[C@@H]1OC[C@@H](O)[C@H](O[C@@H]2O[C@H](CO)[C@@H](O)[C@H](O)[C@H]2O)[C@H]1O (stereo not given in full) |  |  | -5.26 |
| C=C1OC2CC(C(=O)O)C=CC2NC1=O (stereo not given) |  |  | -1.3 |
| O=C(OC[C@H]1O[C@H](O[C@]2(CO)O[C@H](CO)[C@@H](O)[C@@H]2O)[C@H](O)[C@@H](O)[C@@H]1O)c1ccccc1 |  |  | -1.41 |
| CC(C)C(NC(=O)c1ccc2ccccc2n1)C(=O)NC(CC(=O)O)C(=O)COc1c(F)cccc1F (stereo not given) |  |  | -6.89 |
| CC(C)CC1NC(=O)C(C)NC(=O)C(CC(C)C)OC(=O)CCCNC1=O (stereo not given) |  |  | -2.1 |
| C[C@@H]1O[C@@H](O[C@H]2[C@@H](OC(=O)[C@]34CCC(C)(C)CC3C3=CCC5[C@@]6(C)C[C@H](O)[C@H](O[C@@H]7O[C@H](C(=O)O)[C@@H](O)[C@H](O)[C@H]7O)[C@@](C)(C(=O)O)C6CC[C@@]5(C)[C@]3(C)CC4)OC[C@H](O)[C@@H]2O)[C@H](O)[C@H](O)[C@H]1O[C@@H]1OC[C@@H](O)[C@H](O)[C@H]1O (stereo not given in full) |  |  | -0.804 |
| C[C@H](C/C=C/C(C)(C)O)[C@H]1CC[C@@]2(C)[C@@H]3[C@@H](O[C@@H]4O[C@H](CO)[C@@H](O)[C@H](O)[C@H]4O)C=C4C(CC[C@H](O)C4(C)C)[C@]3(C=O)CC[C@]12C (stereo not given in full) |  |  | -2.26 |
| N#CC(c1ccnc(OCc2ccc(CN3CCOCC3)cc2)n1)c1nc2ccccc2s1 (stereo not given) | inactive |  |  |
| CSc1ccc(C(=O)N[C@@H]2CCCC[C@@H]2NC(=O)CNC(=O)c2cc(C(F)(F)F)ccc2NC(=O)NC(C)C)cc1 |  |  | -1.98 |
| CCCN1CCN(c2ccc(C(=O)NC3(C(=O)NCC#N)CCCCC3)cc2)CC1 |  |  | -0.563 |

| Structure (SMILES) | outcome | Potency | max response [%] |
| --- | --- | --- | --- |
| O=C(O)C1CN(Cc2ccc(-c3nc4cc(Cc5ccccc5F)ccc4s3)c(F)c2)C1 |  |  | 1.29 |
| CC(NC(=O)C(O)C(C)C)C(=O)NC1C(=O)N(C)CCc2ccccc21 (stereo not given) |  |  | -0.526 |
| CN1CCc2nc(C(=O)N[C@@H]3C[C@@H](C(=O)N(C)C)CC[C@@H]3NC(=O)C(=O)Nc3ccc(Cl)cn3)sc2C1 |  |  | 3.08 |
| C=CC1(C)C=C2C(=O)OC(=O)C3=C(CCCC3(C)C)C2(O)CC1 (stereo not given) |  |  | -0.556 |
| Cc1cc(Nc2nc(NC(C)c3ncc(F)cn3)ncc2Cl)n[nH]1 (stereo not given) | inactive |  |  |
| COc1ccc(CNC(=O)c2sc3nc(C)cc(C)c3c2N)cc1 |  |  | -0.266 |
| CC(C)(C)c1cc(Br)cc([C@H](CC(=O)O)NC(=O)CNC(=O)c2cc(O)cc(NC3=NCC(O)CN3)c2)c1 (stereo not given in full) |  |  | -6.62 |
| CC1=CCC(C(C)(C)O[C@@H]2O[C@H](CO[C@@H]3O[C@@H](C)[C@H](O)[C@@H](O)[C@H]3O)[C@@H](O)[C@H](O)[C@H]2O)CC1 (stereo not given in full) |  |  | -8.36 |
| CC/C=C\CCO[C@@H]1O[C@H](CO[C@@H]2OC[C@H](O)[C@H](O)[C@H]2O)[C@@H](O)[C@H](O)[C@H]1O | inactive |  |  |
| CC1(C)CC[C@]2(C(=O)O)CC[C@]3(C)C(=CCC4[C@@]5(C)CC[C@H](O[C@@H]6O[C@H](CO)[C@@H](O)[C@H](O)[C@H]6O[C@@H]6O[C@H](CO)[C@@H](O)[C@H](O)[C@H]6O)[C@@](C)(CO)C5CC[C@]43C)[C@@H]2C1 (stereo not given in full) |  |  | -6.6 |
| C[C@@H]1O[C@@H](O[C@H]2[C@H](OC(=O)[C@]34CCC(C)(C)C[C@H]3C3=CCC5[C@@]6(C)C[C@H](O)[C@H](O[C@@H]7O[C@H](CO)[C@@H](O[C@H]8OC[C@](O)(CO)[C@H]8O)[C@H](O)[C@H]7O)[C@@](C)(CO)C6[C@H](O)C[C@@]5(C)[C@]3(C)C[C@H]4O)OC[C@H](O)[C@@H]2O)[C@H](O)[C@H](O)[C@H]1O[C@@H]1OC[C@@H](O)[C@H](O[C@@H]2OC[C@](O)(CO)[C@H]2O)[C@H]1O (stereo not given in full) | inactive |  |  |
| CC(=O)O[C@H]1CC[C@H](C)[C@@]2(C)[C@H](OC(C)=O)c3c(C)coc3C(=O)[C@H]12 |  |  | -18.1 |
| CC(C)CNCc1ccc(-c2ccccc2S(=O)(=O)N2CCCC2)cc1 |  |  | 1.47 |
| COc1cc(Br)c(S(=O)(=O)Nc2ccc(C(F)(F)F)c(O[C@@H]3CCN(C)C3)c2)cc1OC |  |  | -0.0326 |
| O=C1CC2(CCCC2)[C@H](O)C(=O)N1CCCCN1CCN(c2ncccn2)CC1 |  |  | 2.44 |
| C[C@H]1CC[C@@]2(OC1)O[C@H]1CC3C4CC[C@H]5C[C@@H](O)[C@H](O)C[C@]5(C)C4=CC(=O)[C@]3(C)[C@H]1[C@@H]2C (stereo not given in full) |  |  | -0.885 |
| CCn1cc(NC(=S)Nc2cc(Cl)ccc2OC)c(C(N)=O)n1 |  |  | -6.99 |
| O=C(Cc1ccc(-c2ccccc2)cc1)NC1CCC1 | inactive |  |  |
| COc1cc(C)c(C(=O)Oc2cc(C)c(C(=O)Oc3cc(C)c(C(=O)NC(C)C(=O)O)c(O)c3)c(O[C@@H]3O[C@H](CO)[C@@H](O)[C@H](O)[C@H]3OC(C)=O)c2)c(OC)c1 (stereo not given in full) |  |  | -13.8 |
| CC(C)C[C@H](CC(=O)NO)C(=O)N[C@H](C(=O)N[C@@H](C)C(=O)NCCN)C(C)(C)C | inactive |  |  |
